# Results as given in PubChem BioAssay AID504401 (The Scripps Research Institute Molecular Screening Center, 2011).
# Values without a mark were called inactive. The rule behind the calls is not given here.
# System: Potassium Channel KATP
# Assay: CYP450 and receptor off-target profile – biochemical, Ricerca HitProfilingScreen, selectivity assay for GPR7 antagonist project, late-stage follow-up (AID 504401)
# Settings: Ricerca radioligand binding and CYP450 panel, at 10 µM, stronger effect = higher value
compound,measurement,value
COc1ccc(Oc2c(Cl)cnn(-c3cc(C)cc(C)c3)c2=O)cc1,inhibition,11%
